44 compounds from PubChem BioAssay (NCATS) can be followed below.

“And” between values parts separate entries of the source, which are not always exact repeats. Equal values may be shown once. Inconclusive results are not listed. The source made the active and inactive calls. Calls follow the shape of the dose curve; as a rule, active = well fitted curve in the direction sought with a large enough effect; inconclusive = small, poorly fitted or top-dose-only effect, or another doubt; inactive = no such curve, though single readings can be large; an effect the other way counts as inactive or inconclusive.

Assay [1] in a line: Quantitative High-Throughput drug screen in 47 multiple myeloma cell lines against the NCATS MIPE library collection: KMS12PE_JCRB cell viability assay (AID 1918972). Also: nearly all actives have a fitted effect of over 30% in size. As to viability: series mostly up to about 46 µM. Summed up: (§1)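 Inhibition of cell viability is measured here. Each line was plated at 500 cells per well, treated with MIPE 4.0 drugs, kept 48 hours at 37C, then assayed for ATP content by CellTiter-Glo luminescence.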

A short description of assay [2]: Quantitative High-Throughput drug screen in 47 multiple myeloma cell lines against the NCATS MIPE library collection: NCIH929_DSMZ cell viability assay (AID 1918978). Also: nearly all actives have a fitted effect of over 35% in size. Summed up:
(§2)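 ATP-based luminescence (CellTiter-Glo, 5 min RT incubation) quantified surviving cells following two days' treatment with MIPE 4.0 agents at 37 °C, 5% CO2.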

The nature of assay [3]: Quantitative High-Throughput drug screen in 47 multiple myeloma cell lines against the NCATS MIPE library collection: OCIMY1_PLB cell viability assay (AID 1918979). Also: nearly all actives have a fitted effect of over 35% in size. As to viability: series mostly up to about 46 µM. An outline of the steps:
as §2

Assay [4] can be described thus: Quantitative High-Throughput drug screen in 47 multiple myeloma cell lines against the NCATS MIPE library collection: MM1S_ATCC cell viability assay (AID 1918980). Also: nearly all actives have a fitted effect of over 45% in size. Summed up: as §2
Assay [5] is described as follows: Quantitative High-Throughput drug screen in 47 multiple myeloma cell lines against the NCATS MIPE library collection: MM1R_ATCC cell viability assay (AID 1918981). Also: nearly all actives have a fitted effect of over 35% in size. Summed up:
as §2

The nature of assay [6]: Quantitative High-Throughput drug screen in 47 multiple myeloma cell lines against the NCATS MIPE library collection: KMS20_JCRB cell viability assay (AID 1918973). Also: nearly all actives have a fitted effect of over 45% in size. An outline of the steps: as §1
Assay [7] is described as follows: Quantitative High-Throughput drug screen in 47 multiple myeloma cell lines against the NCATS MIPE library collection: KMS26_JCRB cell viability assay (AID 1918975). Also: nearly all actives have a fitted effect of over 45% in size. Summed up: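 Luminescent ATP measurement with CellTiter-Glo gives viability, scaled between DMSO-only wells (100%) and media-only wells (0%). Cells, 500 per well, faced library compounds for 48 hours at 37C.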

Assay [8] in a line: Quantitative High-Throughput drug screen in 47 multiple myeloma cell lines against the NCATS MIPE library collection: MMM1_PLB cell viability assay (AID 1918976). Also: nearly all actives have a fitted effect of over 35% in size. Summed up: as §2
Assay [9] can be described thus: Quantitative High-Throughput drug screen in 47 multiple myeloma cell lines against the NCATS MIPE library collection: MOLP8_DSMZ cell viability assay (AID 1918977). Also: nearly all actives have a fitted effect of over 45% in size. Summed up: as §2
Potency is read from the fitted curve at half-maximal effect.

As for `Nc1ncnc2nc(-c3ccc(N4CCOCC4)nc3)cc(-c3cccc(Br)c3)c12`, the Potency entry in assay [1] and in assay [3] was “inactive” each time. The Potency in assay [2] was 14.8 µM (active); in [4], 23.5 µM (active).
With `O=C(O)CCc1ccc(NCc2cccc(Oc3ccccc3)c2)cc1`, the Potency entry in [1], in [2], in assay [4] and in [5] was “inactive” in each case.
Take `OC[C@H](Cc1ccccc1)Nc1nc(Oc2ccc3c(c2)CCC3)nc2c1ncn2Cc1ccc(-c2ccccc2)cc1`: the Potency entry in [1] and in assay [5] was “inactive” throughout.
With `C1COC(NC(C2CC2)C2CC2)=N1`, the Potency entry in [6], in assay [7], in [2] and in assay [4] was “inactive” in each case.
As to `Cc1ccc(N(CC2=NCCN2)c2cccc(O)c2)cc1`, the Potency entry in assay [6], in [2] and in [3] was “inactive” each time. The Potency in [4] was 20.9 µM (active).
Regarding `Cc1oncc1C(=O)Nc1ccc(C(F)(F)F)cc1`, the Potency result in [1], in [3] and in assay [5] was “inactive” throughout. Moreover, the Potency is 18.7 µM (active) in assay [2] and 14.8 µM (active) in assay [4].
With `CCOc1cc(C(=O)Nc2ccc(Cl)c(-c3nc4ccccc4[nH]3)c2)cc(OCC)c1OCC`, the Potency in [6] is 1.48 µM (active); in [8], 20.9 µM (active); in assay [5], 13.2 µM (active). Moreover, in [7], the Potency entry was “inactive”.
For the compound `O=C(NOC[C@H](O)CO)c1ccc(F)c(F)c1Nc1ccc(I)cc1F`, the Potency was 0.0662 µM (active) in [6], 0.059 µM (active) in [2] and 16.6 µM (active) in [4]. The Potency entry in [7] and in assay [3] was “inactive” throughout.
Turning to `NNCCc1ccccc1`, the Potency in assay [1] is 14.8 µM (active); in [4], 5.9 µM (active); in assay [5] it was 6.62 µM (active). The Potency entry in assay [2] and in assay [3] was “inactive” throughout.
Take `CS(=O)(=O)c1ccc(C(=O)Nc2ccc(Cl)c(-c3ccccn3)c2)c(Cl)c1`: the Potency entry in [7] and in assay [5] was “inactive” in each case. In addition, the Potency in assay [2] was 2.96 µM (active).
With `CC[C@H](Nc1ncnc2nc[nH]c12)c1nc2cccc(F)c2c(=O)n1-c1ccccc1`, the Potency in assay [8] is 18.7 µM (active); in assay [9], 23.5 µM (active); in [2], 8.33 µM (active); in assay [3], 16.6 µM (active); in assay [4], 0.118 µM (active).
As for `CCCc1nc2c(C)cc(-c3nc4ccccc4n3C)cc2n1Cc1ccc(-c2ccccc2C(=O)O)cc1`, the Potency result in assay [9], in assay [2], in assay [3] and in assay [5] was “inactive” throughout. Besides, the Potency in [4] is 26.4 µM (active).
Regarding `CCc1cc(Nc2nccc(-c3c(-c4ccc(OC)c(C(=O)Nc5c(F)cccc5F)c4)nc4ccccn34)n2)c(OC)cc1N1CCC(N2CCN(S(C)(=O)=O)CC2)CC1`, the Potency in [2] was 7.43 µM (active).
Take `CCOc1cc(C=C2C(=O)N(c3ccccc3)N=C2C)cc(Cl)c1OCC(=O)OC`: the Potency in [7] was 20.9 µM (active); in assay [2], 2.64 µM (active); in [4], 7.43 µM (active); in assay [5] it was 23.5 µM (active). In addition, the Potency entry in [9] and in assay [3] was “inactive” in each case.
For `CC1(C)Cc2c(-c3ccccc3)c(-c3ccc(Cl)cc3)c(CC(=O)O)n2C1`, the Potency in assay [8] is 20.9 µM (active); in [9] it was 20.9 µM (active); in assay [3], 23.5 µM (active); in assay [4], 26.4 µM (active).
With `CCN(CC)CCCC(C)Nc1nc(C)cc(Nc2ccc3nc(C)cc(N)c3c2)n1` (configuration not stated), in [2], the Potency was 16.6 µM (active).
Regarding `Cc1cnc(Nc2ccc(OCCN3CCCC3)cc2)nc1Nc1cccc(S(=O)(=O)NC(C)(C)C)c1`, the Potency result in [7], in assay [2], in assay [3] and in [5] was “inactive” throughout.
Consider `CNC(=O)c1ccc(N2C(=S)N(c3ccc(C#N)c(C(F)(F)F)c3)C(=O)C2(C)C)cc1F`, for which the Potency entry in assay [7], in assay [2], in assay [3] and in [5] was “inactive” in each case. Further, the Potency in assay [4] is 18.7 µM (active).
On to `O=C(Nc1nc2ccccc2n1CCN1CCOCC1)c1cccc([N+](=O)[O-])c1`, for which the figures for the Potency in assay [7], in assay [4] and in assay [5] were 29.6 µM (active), 9.35 µM (active) and 18.7 µM (active), respectively.
Regarding `O=C(Nc1ccc(F)c(C(F)(F)F)c1)Nc1nnc(-c2ccncc2)s1`, the Potency in assay [2] was 2.64 µM (active); in assay [5], 11.8 µM (active). The Potency result in [3] is “inactive”.
As for `NC(=O)c1cnccn1`, the Potency result in assay [2], in assay [3] and in assay [5] was “inactive” in each case.
Regarding `O=c1[nH]cnc2[nH]ncc12`, the Potency entry in assay [6], in assay [2] and in assay [5] was “inactive” throughout.
For the compound `CN(C)C(=O)c1ccc(S(=O)(=O)c2ccc(NC(=O)[C@@](C)(O)C(F)(F)F)c(Cl)c2)cc1`, the Potency was 8.33 µM (active) in assay [8] and 14.8 µM (active) in assay [5]. The Potency result in assay [3] was “inactive”.
On to `COc1cc2c(cc1OC)CN(CCc1ccc(NC(=O)c3cccc4c(=O)c5cccc(OC)c5[nH]c34)cc1)CC2`, for which the Potency in assay [8] was 20.9 µM (active); in assay [4] it was 2.64 µM (active).
On to `COc1ccc2c3n(c(=NC(=O)c4cccnc4)nc2c1OC)CCN3`, for which the Potency in assay [7] was 11.8 µM (active); in assay [8], 4.69 µM (active); in assay [2], 1.87 µM (active); in [4], 2.64 µM (active); in [5], 5.9 µM (active).
For the compound `CCOc1ccn(-c2ccc(F)cc2)c(=O)c1C(=O)Nc1ccc(Oc2ccnc(N)c2Cl)c(F)c1`, in assay [3], the Potency result was “inactive”. Also, in [4], the Potency is 16.6 µM (active).
`O=C(c1cc(Cc2n[nH]c(=O)c3ccccc23)ccc1F)N1CCN(C(=O)C2CC2)CC1`: the Potency entry in assay [9] is “inactive”. Besides, in assay [4], the Potency was 23.5 µM (active).
On to `NC(=O)c1ccc(-c2nc(-c3ccc4c(c3)OCCO4)c(-c3ccccn3)[nH]2)cc1`, for which the Potency entry in [9], in assay [2], in [3] and in assay [5] was “inactive” in each case.
In the case of `CC(C)(Sc1ccc(CCN(CCCCC2CCCCC2)C(=O)NC2CCCCC2)cc1)C(=O)O`, the results for the Potency in assay [8], in assay [4] and in [5] were 18.7 µM (active), 4.18 µM (active) and 23.5 µM (active), respectively. Also, in assay [2], the Potency result is “inactive”.
For `Cc1cc(SCc2sc(-c3ccc(C(F)(F)F)cc3)nc2C)ccc1OCC(=O)O`, the Potency result in assay [2], in assay [3] and in [5] was “inactive” in each case.
`Cc1cnc(NC(=O)C2=C(O)c3ccccc3S(=O)(=O)N2C)s1`: the Potency result in [2], in assay [3] and in assay [5] was “inactive” in each case.
For `Cc1cc(Nc2nc(N[C@@H](C)c3ncc(F)cn3)ncc2Cl)n[nH]1`, the Potency result in [3] was “inactive”. Moreover, the figures for the Potency in assay [4] and in [5] were 3.32 µM (active) and 26.4 µM (active), respectively.
As for `Cc1csc(NC(=O)c2sc3nc4c(c(C(F)(F)F)c3c2N)CCC4)n1`, the Potency result in assay [7], in assay [2] and in [5] was “inactive” in each case. The Potency in assay [4] was 13.2 µM (active).
Turning to `COc1cc(Oc2ccnc3cc(OC)c(OC)cc23)ccc1NC(=O)NC(C)c1nccs1` (configuration not stated), the Potency result in assay [9] and in [2] was “inactive” throughout. In addition, in assay [5], the Potency was 18.7 µM (active).
As for `CC1(C)SCCN(S(=O)(=O)c2ccc(OCC#CCO)cc2)[C@@H]1C(=O)NO`, the values for the Potency in assay [7] and in assay [8] were 2.96 µM (active) and 1.87 µM (active), respectively. The Potency entry in assay [3] was “inactive”.
As to `O=c1ncn2nc(Sc3ccc(F)cc3F)ccc2c1-c1c(Cl)cccc1Cl`, the Potency was 18.7 µM (active) in [2] and 16.6 µM (active) in [5]. The Potency result in assay [3] was “inactive”.
`CC(C=CC1=C(C)CCCC1(C)C)=CC=CC(C)=CC(=O)O`: the Potency is 18.7 µM (active) and 6.62 µM (active) in assay [2]; 0.526 µM (active) in assay [4]; 14.8 µM (active) in assay [5]. In addition, the Potency result in assay [3] was “inactive”.
Turning to `NC(=O)c1ccc(I)c([N+](=O)[O-])c1`, the Potency in [2] is 8.33 µM (active); in assay [4], 18.7 µM (active); in assay [5], 23.5 µM (active). Further, the Potency entry in assay [3] was “inactive”.
As for `Nc1nccc(-c2ccc3noc(-c4ccc(Cl)cc4)c3c2)n1`, the Potency entry in assay [9] and in [3] was “inactive” each time. The Potency in assay [2] was 20.9 µM (active); in [4], 16.6 µM (active).
Turning to `N#CC[C@H](C1CCCC1)n1cc(-c2ncnc3[nH]ccc23)cn1`, the Potency entry in [9], in assay [2] and in assay [3] was “inactive” throughout. Moreover, in [4], the Potency is 4.18 µM (active).
As to `CCCn1c(=O)c2[nH]c(C34CC5CC3C[C@@H](C5)C4)nc2n(CCC)c1=O`, the Potency entry in assay [2] and in [3] was “inactive” in each case. Further, the Potency in assay [5] was 11.8 µM (active).
Turning to `C[C@]1(c2nc3c(C(N)=O)cccc3[nH]2)CCCN1`, the Potency is 23.5 µM (active) in [2] and 4.69 µM (active) in assay [4]. For the same compound, in assay [5], the Potency result is “inactive”.
On to `Cc1ccc(-n2nc(C(C)(C)C)cc2NC(=O)Nc2ccc(OCCN3CCOCC3)c3ccccc23)cc1`, for which the Potency in assay [8] was 20.9 µM (active); in assay [2] it was 0.59 µM (active); in assay [4] it was 4.18 µM (active). Further, the Potency result in assay [3] is “inactive”.
Turning to `Cc1cc([C@@H](C)Nc2ccccc2C(=O)O)c2nc(N3CCOCC3)cc(=O)n2c1`, the Potency in assay [8] was 19.1 µM (active); in assay [3] it was 8.55 µM (active); in [4], 9.59 µM (active); in assay [5] it was 27 µM (active).
